The record followed here is PubChem BioAssay.

In the test the test system is Wnt5a (protein binding on small-molecule microarray). The test can be described thus: small molecules binding Wnt5a protein – biophysical, small-molecule microarray, 635/667 nm fluorescence, primary screen (AID 1142).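 Further: fluorescence read at 667 nm with signal to noise per printed feature.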 Conditions: 635 nm fluorescence, higher = more signal.
Consider `COc1ccc([Si](C)(C)[C@@H]2[C@@H](CCO)O[C@]3(C(=O)N(Cc4ccc(NC(C)=O)cc4)c4ccccc43)[C@H]2C)cc1`, for which the composite z-score amounted to 0.913.
The figure for `CCCCC(=C=CC[C@H](O)c1ccccc1OCCO)C[C@H](O)COCc1ccccc1` is -0.0702.
In the case of `COC(=O)[C@H]1COC(c2ccc(OCCCO)cc2)=N1`, the composite z-score was -0.0323.
With `CC(C)C[C@@H]1NC(=O)[C@H]2C[C@@H](C(=O)NCCCCCCN(C)C)[C@@H](c3cccc(OCCO)c3)N2C1=O`, the composite z-score turned out to be 0.726.
As for `O=C1O[C@@H](c2ccccc2)[C@@H](c2ccccc2)N2[C@@H](c3ccccc3OCCO)[C@]3(C(=O)Nc4ccc(C#CCCO)cc43)[C@@H](C(=O)O)[C@H]12`, the composite z-score turned out to be 0.44.
As for `CC(C)NC(=O)[C@@]1(C)c2ccccc2C(=O)N(Cc2cc(F)cc(C(F)(F)F)c2)[C@H]1c1ccc(CO)cc1`, the composite z-score is 0.646.
`O=C1O[C@@H](c2ccccc2)[C@@H](c2ccccc2)N2[C@@H](c3ccc(OCCO)cc3)[C@]3(C(=O)Nc4ccccc43)[C@@H](C(=O)N3CCN(c4ncccn4)CC3)[C@H]12`: the composite z-score was determined as 0.22.
Consider `CCc1cc2c(nc1CC)CCN(CCC(C)=NOC[C@@H](O)[C@H]1O[C@@H]3OC(C)(C)O[C@@H]3[C@H]1O)C2`, for which the composite z-score is 0.146.
The figure for `C=CC[C@@H]1C=C[C@H](ON=C(C)CCN2CCc3nc(CC)c(CC)cc3C2)[C@@H](CO)O1` is 0.255; for `CN(C)CCCNC(=O)[C@@H]1c2ccccc2C(=O)N(Cc2cc(F)cc(C(F)(F)F)c2)[C@H]1c1ccc(CO)cc1` it is 0.095; for `O=C1[C@H]2[C@H]3[C@H](O)[C@H](O)CC(=NOC[C@@H](O)COCc4ccco4)[C@H]3CC[C@H]2C(=O)N1c1cccc(Oc2ccccc2)c1` it is -0.31.
The figure for `CS(=O)(=O)CCOC(=O)C1=CC(CCCO)=CC(c2cccs2)N(Cc2cccc(OC(F)(F)F)c2)C=C1C(=O)OCCS(C)(=O)=O` (stereo unspecified) is 0.141; for `CC(CCC(=O)OC[C@H]1O[C@H](C#Cc2ccccc2)C=C[C@@H]1Oc1ccc(C)cc1)=NO[C@@H](C)c1cn([C@H](CO)Cc2ccccc2)nn1` it is 0.204.
With `COc1ccc(O[C@H]2C=C[C@@H](c3ccccc3)O[C@@H]2COC(=O)CCC(C)=NO[C@@H](C)c2cc(-c3c(C)cc(C)cc3C)no2)cc1`, the composite z-score was -0.61.
In turn, `CC(C)[C@@H](OCc1ccccc1)[C@H](C)C=NO[C@H](C)c1cn([C@H](CO)Cc2ccccc2)nn1` yielded a composite z-score of 0.231.
Under `COc1cccc([C@H]2Oc3ccc(OC)cc3C(=NOC(C)CN3CCCc4nc(C)c(C)cc43)[C@@H]2O)c1` (stereo partly specified) stands 0.35; under `O=C1C[C@@H](O)[C@@H](O)[C@@H]2[C@@H]3C(=O)N(C4CCCCC4)C(=O)[C@@H]3CC[C@H]12`, 0.0832; under `COc1ccc([Si](C)(C)[C@H]2[C@H](CC(=O)N3CCC[C@H]3CO)O[C@@]3(C(=O)N(Cc4cccc(N5C(=O)COc6ccccc65)c4)c4ccccc43)[C@@H]2C)cc1`, 0.156.
In turn, `CC(C)NC(=O)[C@@]1(c2ccc([N+](=O)[O-])cc2)CC(=O)N(CC23CC4CC(CC(C4)C2)C3)[C@@H]1c1ccc(CO)cc1I` yielded a composite z-score of 0.492.
The compound `C=CCOC(=O)[C@H]1[C@@H]2C(=O)O[C@@H](c3ccccc3)[C@@H](c3ccccc3)N2[C@@H](c2ccc(OCCOC(=O)[C@H]3C[C@H]4C(=O)N5CCC[C@H]5C(=O)N4[C@H]3c3cccc(OCCO)c3)cc2)[C@]12C(=O)Nc1ccc(I)cc12` displayed a composite z-score of 1.83.
The figure for `CC(C)CN1CCc2nc(-c3ccccc3)c3c(c2CC1)CO[C@@H](C)C3` is 0.134; for `CC(C)OC(=O)C=C1C[C@@H](c2ccc(C#N)cc2)O[C@@H](c2ccc(C#N)cc2)O1` it is 0.923; for `C=CC[C@@H]1C=C[C@H](ON=C[C@@H](OC)[C@H](C)C=CCC(=O)OC)[C@@H](CO)O1` it is 0.313.
For `CN1C(=O)C2C(C1=O)C1C=C(CCCO)C2C(c2ccc(CN3CCCC3)cc2)N1C` (stereo unspecified), the composite z-score was -0.205.
On to `COCC(=C=CC[C@@H](O)c1ccccc1OCCO)CCO`, for which the composite z-score turned out to be 0.0554.
Regarding `COCCOC(=O)N1C(=O)[C@@]2(c3cc(C#CCNC(N)=O)ccc31)[C@H](c1ccc(O)cc1)N1[C@H](c3ccccc3)[C@H](c3ccccc3)OC(=O)[C@H]1[C@@H]2C(=O)N1CCCCCCC1`, the composite z-score is 0.272.
Under `C=C(/C(=C/C[C@H](OC(=O)c1ccncc1)c1ccc(OCCO)cc1)c1cnc2ccccc2c1)C(C)C` stands 1.32; under `Cc1cc2c(c(=O)o1)[C@H](O)[C@H]1O[C@H]1C2=O`, -0.218; under `COC(=O)[C@@H]1CC[C@H](C)[C@@H](c2ccc(C)cc2)N1C(=O)c1ccc(C=NOC[C@@H](O)COCc2ccco2)cc1`, -0.523.
Under `CO[C@@H]1COC(=O)[C@H](C)NC(=O)[C@@H](C)COC(=O)CCC[C@H]1C` stands -0.0361; under `CC(C)c1ccc(NN2C(C(O)c3ccc4c(c3)OCO4)C=CC3C(=O)N(c4ccccc4)C(=O)C32)cc1` (stereo unspecified), 0.268; under `CCOC(=O)[C@H](Cc1ccccc1)NC(=O)CCC1CC(OC(=O)NCc2ccc3c(c2)OCO3)CC2(CCCC(COC(=O)NCc3ccccc3)O2)O1` (stereo partly specified), 0.0594.
Consider `CC(C)(C)OC(=O)CC[C@]1(C(=O)NCc2ccccc2)N=C(c2ccc(OCCCO)cc2)O[C@H]1c1ccccc1`, for which the composite z-score is 1.01.
The figure for `Cc1ccc(C2CC=C(C(=O)O)CN2S(=O)(=O)c2ccc(C)cc2)cc1` (stereo unspecified) is 0.212.
Under `CC[C@@H](c1ccccc1)n1c(=O)n2n(c1=O)[C@H]1[C@H](O)[C@@H]3O[C@@H]3C(=NOCC=C(C)CCC=C(C)C)[C@H]1CC2` stands 0.33; under `CC(CCC(=O)OC[C@H]1O[C@H](C#Cc2ccccc2)C=C[C@@H]1Oc1ccc(C)cc1)=NOC[C@@H](O)COCc1ccco1`, -1.52.
